Experimental data as given in PubChem BioAssay (Tox21).
Several values for one entry are separate records, joined by “and”; a condition that tells them apart may be missing. Equal values may be shown once. Some compounds were tested as several samples or in several runs, with calls that do not always agree. Activity calls are given as the source filed them. Unless noted, calls follow the shape of the dose curve; as a rule, active = well fitted curve in the direction sought with a large enough effect in the repeat runs; inconclusive = weak or mixed curves; inactive = no such curve, though single readings can be large; an effect the other way counts as inactive or inconclusive.

How the values were obtained:
[1] = qHTS assay to identify small molecule antagonists of the thyroid receptor (TR) signaling pathway - cell viability counter screen (AID 743064); also: nearly all actives have a fitted effect of over 50% in size; also: potency is read from the fitted curve at half-maximal effect
Method in brief: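 Rat GH3 pituitary tumor cells stably expressing two TR response elements driving luciferase were plated, rested 4 h, then dosed with library compounds and T3 (1 nM final). After 23.5 h at 37 °C, CellTiter-Fluor was added for 30 min and fluorescence recorded.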

[2] = qHTS assay to identify small molecule antagonists of the thyroid receptor (TR) signaling pathway (AID 743065); also: nearly all actives have a fitted effect of over 55% in size; also: potency is read from the fitted curve at half-maximal effect
Method in brief: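 GH3.TRE-Luc rat pituitary cells (two TREs driving luciferase) were dosed with compound, then stimulated with 1 nM T3 (final) for 23.5 h at 37 C. ONE-Glo luminescence was the read-out, with CellTiter-Fluor fluorescence as the cytotoxicity counter-screen.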

[3] = test system: thyroid hormone receptor (rat, GH3 cells); assay: qHTS assay to identify small molecule agonists of the thyroid receptor (TR) signaling pathway (AID 743066; calls by dose curve; also: potency is read from the fitted curve at half-maximal effect)
[4] = target: Estrogen receptor (Homo sapiens) (UniProt P03372); assay: qHTS assay to identify small molecule antagonists of the estrogen receptor alpha (ER-alpha) signaling pathway (AID 743069; active = well fitted curve in the direction sought with a large enough effect in the signal ratio in the repeat runs, not every such curve was filed as active; inconclusive = weak or mixed curves, or effect the other way; inactive = no such curve, though single readings can be large or run the other way; the % refers to the signal ratio; also: potency is read from the fitted curve at half-maximal effect)
Sequence of Estrogen receptor (Homo sapiens) (P03372 whole entry, looked up): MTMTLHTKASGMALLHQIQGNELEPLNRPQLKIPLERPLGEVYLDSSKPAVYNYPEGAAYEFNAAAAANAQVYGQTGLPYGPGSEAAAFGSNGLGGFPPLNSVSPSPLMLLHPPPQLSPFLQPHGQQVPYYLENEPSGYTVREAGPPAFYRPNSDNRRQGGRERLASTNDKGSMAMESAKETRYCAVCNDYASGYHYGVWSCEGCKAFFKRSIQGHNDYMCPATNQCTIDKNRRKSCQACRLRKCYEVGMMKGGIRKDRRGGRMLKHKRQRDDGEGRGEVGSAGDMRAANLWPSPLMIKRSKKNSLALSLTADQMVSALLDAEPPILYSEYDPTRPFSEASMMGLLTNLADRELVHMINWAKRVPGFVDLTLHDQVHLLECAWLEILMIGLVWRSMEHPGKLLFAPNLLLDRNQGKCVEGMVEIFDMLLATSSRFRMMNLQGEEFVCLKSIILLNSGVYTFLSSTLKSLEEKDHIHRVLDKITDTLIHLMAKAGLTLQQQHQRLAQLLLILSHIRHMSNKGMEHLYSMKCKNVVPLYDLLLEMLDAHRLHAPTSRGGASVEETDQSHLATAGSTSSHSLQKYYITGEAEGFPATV
Method in brief: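 Beta-lactamase FRET fluorescence is read after 2 hr at room temperature with LiveBLAzer B/G substrate. Before that, ER-alpha-bla HEK293 cells sit 4 hr after plating, then receive compound plus 17beta-estradiol and incubate 18 hr at 37C.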

[5] = qHTS assay to identify small molecule antagonists of the estrogen receptor alpha (ER-alpha) signaling pathway - cell viability counter screen (AID 743074; calls by dose curve;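 also: HEK293 cells carrying ER-alpha-UAS-bla reporter stimulated with 17beta-estradiol; nearly all actives have a fitted effect of over 45% in size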; also: potency is read from the fitted curve at half-maximal effect)
[6] = target: Estrogen receptor (Homo sapiens) (UniProt P03372); assay: qHTS assay to identify small molecule agonists of the estrogen receptor alpha (ER-alpha) signaling pathway (AID 743075; calls by dose curve;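 also: HEK293 GripTite cells with ER-alpha and UAS-driven beta-lactamase reporter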; also: potency is read from the fitted curve at half-maximal effect)
[7] = qHTS assay to identify small molecule antagonists of the estrogen receptor alpha (ER-alpha) signaling pathway using the BG1 cell line (AID 743080; calls by dose curve;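 also: BG1 cells stimulated with 17beta-estradiol alongside compound; series mostly up to about 70 µM; nearly all actives have a fitted effect of over 25% in size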)
Method in brief: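 Luciferase inhibition measured with ONE-Glo after 30 min at RT in BG1Luc4E2 cells given test compounds and 17beta-estradiol for 21.5 h at 37 C; CellTiter-Fluor viability read in the same wells beforehand.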

[8] = qHTS assay to identify small molecule antagonists of the estrogen receptor alpha (ER-alpha) signaling pathway using the BG1 cell line - cell viability counter screen (AID 743081);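 also: compound given together with 17beta-estradiol as the ER stimulus; series mostly up to about 70 µM; nearly all actives have a fitted effect of over 45% in size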
[9] = target: Aromatase (Homo sapiens) (UniProt P11511); assay: qHTS assay to identify aromatase inhibitors (AID 743083); also: nearly all actives have a fitted effect of over 55% in size; also: potency is read from the fitted curve at half-maximal effect
Sequence of Aromatase (Homo sapiens) (P11511 whole entry, looked up): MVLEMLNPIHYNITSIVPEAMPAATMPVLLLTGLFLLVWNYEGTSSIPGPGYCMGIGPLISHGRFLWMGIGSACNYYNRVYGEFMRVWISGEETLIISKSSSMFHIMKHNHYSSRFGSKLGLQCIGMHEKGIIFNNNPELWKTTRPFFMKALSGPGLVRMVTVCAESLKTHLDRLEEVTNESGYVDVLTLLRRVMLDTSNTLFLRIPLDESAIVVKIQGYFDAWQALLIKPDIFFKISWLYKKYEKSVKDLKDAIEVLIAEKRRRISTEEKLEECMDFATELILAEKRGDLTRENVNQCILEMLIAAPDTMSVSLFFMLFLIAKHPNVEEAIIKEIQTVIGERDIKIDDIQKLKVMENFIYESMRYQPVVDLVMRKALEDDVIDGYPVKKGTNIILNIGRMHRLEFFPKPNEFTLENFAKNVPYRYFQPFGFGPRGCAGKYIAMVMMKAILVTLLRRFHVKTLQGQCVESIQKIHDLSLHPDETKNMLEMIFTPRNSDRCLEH

[10] = target: Estrogen receptor (Homo sapiens) (UniProt P03372); assay: qHTS assay to identify small molecule agonists of the estrogen receptor alpha (ER-alpha) signaling pathway using the BG1 cell line (AID 743079); also: nearly all actives have a fitted effect of over 20% in size; also: potency is read from the fitted curve at half-maximal effect

Measured: Potency

COC1CC(=C(c2cccs2)c2cccs2)C[N+](C)(C)C1 (stereo not given)
inactive: [1] | [2] | [3] | [4] | [5] | [6] | [7] | [8] | [9]

O=C(CCl)CCl
inactive: [3] | [5] | [10] | [8]
active: [1] 25.2 µM and 15.4 µM | [2] 25.2 µM and 8.63 µM | [6] 50.7 µM [activator] and 1.1 µM [inconclusive] | [9] 44.9 µM and 8.63 µM

CCN(C(C)=O)c1cccc(-c2ccnc3c(C#N)cnn23)c1
inactive: [1] | [2] | [3] | [4] | [5] | [6] | [10] | [7] | [8] | [9]

CC(C)(C#N)C(C)(C)C#N
inactive: [1] | [2] | [3] | [5] | [8] | [9]

CCCCC#N
inactive: [1] | [2] | [3] | [4] | [5] | [6] | [10] | [7] | [8] | [9]

CCc1ccccc1N
inactive: [1] | [2] | [3] | [4] | [5] | [6] | [10] | [7] | [8] | [9]

CCCCC1C(=O)NC(=O)N(C2CCCCC2)C1=O (stereo not given)
inactive: [1] | [2] | [3] | [4] | [5] | [6] | [10] | [7] | [8] | [9]

O=[N+]([O-])O[C@H]1CO[C@H]2[C@@H]1OC[C@H]2O[N+](=O)[O-]
inactive: [1] | [2] | [3] | [4] | [5] | [6] | [7] | [8] | [9]

Cc1nc2ccccc2c(=O)n1-c1ccccc1Cl
active: [1] 30 µM | [10] 33.6 µM
inactive: [2] | [3] | [4] | [6] | [7] | [9]

CCCCOC(=O)CCC(=O)OCCCC
inactive: [1] | [2] | [3] | [5] | [8] | [9]

CC(C)(C)OOC(C)(C)CCC(C)(C)OOC(C)(C)C
inactive: [1] | [2] | [3] | [5] | [8]

C[N+]1(CCC(C(N)=O)(c2ccccc2)c2ccccc2)CCCCC1
inactive: [1] | [2] | [3] | [4] | [5] | [6] | [10] | [7] | [8] | [9]

NNCCO
inactive: [1] | [2] | [3] | [4] | [5] | [6] | [7] | [8] | [9]

CC(C)c1ccc(NC(=O)N(C)C)cc1
inactive: [1] | [2] | [3] | [4] | [5] | [6] | [8] | [9]

COC1=CC(=O)O[C@@H](/C=C/c2ccc3c(c2)OCO3)C1
inactive: [1] | [3] | [8] | [9]
active: [2] 58.5 nM

CCCCCCCCP(=O)(O)O
inactive: [1] | [2] | [3] | [5] | [8] | [9]

O=C1c2ccccc2C(=O)N1SC(Cl)(Cl)Cl
inactive: [6]
21.6 µM (active) and inactive: [5]
active: [1] 4.27 µM and 2.17 µM | [2] 2.4 µM and 1.54 µM | [4] 24.5 µM [inconclusive] | [9] 3.02 µM and 4.86 µM

CC(C)(c1ccccc1)c1cc(-n2nc3ccccc3n2)c(O)c(C(C)(C)c2ccccc2)c1
inactive: [1] | [3] | [4] | [5] | [6] | [10] | [7] | [8] | [9]

O=C(O)C(Cl)(Cl)Br
inactive: [1] | [2] | [3] | [5] | [8] | [9]

O=C(O)c1cc(Cl)ccc1Cl
inactive: [1] | [2] | [3] | [5] | [8] | [9]

CC1(C)[C@H](C(=O)O[C@H](C#N)c2cccc(Oc3ccccc3)c2)[C@@H]1C=C(Br)Br
inactive: [1] | [2] | [3] | [8] | [9]

CC(C)(C)CC(C)(C)c1ccc(O)cc1
inactive: [8]
active: [1] 23.7 µM and 25 µM | [2] 26.6 µM and 21.7 µM | [5] 43.6 µM

Cc1ccccc1
inactive: [1] | [2] | [3] | [5] | [8] | [9]

ClCc1ccccc1Cl
inactive: [1] | [2] | [3] | [5] | [8] | [9]

C=CCc1ccc(OC(=O)Cc2ccccc2)c(OC)c1
inactive: [1] | [2] | [3] | [5] | [8] | [9]

CCCCCl
inactive: [1] | [2] | [3] | [5] | [8] | [9]

C[C@@H]1C[C@@H]([C@H](O)CC2CC(=O)NC(=O)C2)C(=O)[C@@H](C)C1
active: [1] 0.237 µM | [2] 66.8 nM and 60.8 nM | [9] 750 nM and 383 nM
inactive: [3] | [8]

Clc1ccc(Cl)c(Cl)c1
inactive: [1] | [2] | [5] | [8] | [9]
inactive and 30.6 µM (active): [3]
